The record followed here is PMC8384837, “Expanding the binding specificity for RNA recognition by a PUF domain”.

Common to all, as to assay: yeast three-hybrid, YBZ-1, SC-Leu-His + 0.5 mM 3-AT, 4 days
What all share (settings): tags: N-Gal4 AD-HA kept; label: inside an RPR1-promoter hybrid RNA with tandem MS2 sites; ssRNA

One assay deals with T1, PUM1 PUF domain R6-VYM (Homo sapiens, UniProt Q14671 828-1176, N1043V;Q1047M).
T1 sequence: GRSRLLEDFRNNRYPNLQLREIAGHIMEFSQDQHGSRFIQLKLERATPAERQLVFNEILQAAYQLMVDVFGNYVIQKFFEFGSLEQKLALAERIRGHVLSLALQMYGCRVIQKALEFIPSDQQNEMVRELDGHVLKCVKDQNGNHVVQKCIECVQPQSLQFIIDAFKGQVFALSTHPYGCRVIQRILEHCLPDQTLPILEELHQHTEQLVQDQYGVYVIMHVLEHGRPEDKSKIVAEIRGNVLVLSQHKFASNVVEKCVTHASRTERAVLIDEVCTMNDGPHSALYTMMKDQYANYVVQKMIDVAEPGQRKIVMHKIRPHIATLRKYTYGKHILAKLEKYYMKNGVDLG
The essentials: (§1)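 Sequencing with Illumina followed PCR amplification of the repeat regions from transformants grown four days on SC-Leu (input) or SC-Leu-His + 0.5 mM 3-AT (selection). The transformants were strain YBZ-1 with a LexA–MS2 coat fusion and a HIS3 reporter, carrying Pumilio-1 PUF domain libraries and matching RNA elements. The interaction score is the log change in variant frequency from input to selection, computed in log2 with a pseudocount of 1 for absent variants.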

The next assay concerns the target PUM1 PUF domain R3-DFE (Homo sapiens, UniProt Q14671 828-1176, C935D;R936F;Q939E). The essentials:
as §1

Another assay deals with PUM1 PUF domain R4-VHH (Homo sapiens, UniProt Q14671 828-1176, N971V;Q975H). Summed up: as §1
Another assay addresses PUM1 PUF domain R4-EHR (Homo sapiens, UniProt Q14671 828-1176, N971E;Q975R). The essentials:
as §1

The target of the next assay is PUM1 PUF domain R5-RSR (Homo sapiens, UniProt Q14671 828-1176, C1007R;R1008S;Q1011R). The essentials: as §1
A further assay deals with PUM1 PUF domain R5-SQS (Homo sapiens, UniProt Q14671 828-1176, C1007S;R1008Q;Q1011S). Summed up: as §1
The target of a further assay is PUM1 PUF domain R8-PYH (Homo sapiens, UniProt Q14671 828-1176, N1122P;Q1126H). The essentials: as §1
A further assay concerns the target PUM1 PUF domain R1-KAS (Homo sapiens, UniProt Q14671 828-1176, S863K;R864A;Q867S). Summed up: as §1
A further assay deals with PUM1 PUF domain R1-RVQ (Homo sapiens, UniProt Q14671 828-1176, S863R;R864V). The essentials: as §1
A further assay addresses PUM1 PUF domain R7-RFP (Homo sapiens, UniProt Q14671 828-1176, S1079R;N1080F;E1083P). Summed up: as §1

Take “GGCUAGAACUAGUGGAUCCCCCGGCGCCCGGCGGCUCGAGCCCGGGUAAGUGUAAAUAGUCUGCAUGCCGCCGGGCGCCAUGCCUGCAGGUCGACUCUAGAAAACAUG”: the figures for the binding signal with PUM1 PUF domain R6-VYM and with PUM1 PUF domain R3-DFE were 2.8 log2 enrichment (interaction score) and 2.28 log2 enrichment (interaction score), respectively.

Turning to “GGCUAGAACUAGUGGAUCCCCCGGCGCCCGGCGGCUCGAGCCCGGGUAAGUGAAAAUAGUCUGCAUGCCGCCGGGCGCCAUGCCUGCAGGUCGACUCUAGAAAACAUG”, in the assay with PUM1 PUF domain R6-VYM, the binding signal is 6.6 log2 enrichment (interaction score).

With “GGCUAGAACUAGUGGAUCCCCCGGCGCCCGGCGGCUCGAGCCCGGGUAAGUGUACAUAGUCUGCAUGCCGCCGGGCGCCAUGCCUGCAGGUCGACUCUAGAAAACAUG”, the binding signal is 5.04 log2 enrichment (interaction score) with PUM1 PUF domain R4-VHH and 3 log2 enrichment (interaction score) with PUM1 PUF domain R4-EHR.

For “GGCUAGAACUAGUGGAUCCCCCGGCGCCCGGCGGCUCGAGCCCGGGUAAGUGUUAAUAGUCUGCAUGCCGCCGGGCGCCAUGCCUGCAGGUCGACUCUAGAAAACAUG”, in the assay with PUM1 PUF domain R5-RSR, the binding signal was 3.79 log2 enrichment (interaction score).

For the sequence “GGCUAGAACUAGUGGAUCCCCCGGCGCCCGGCGGCUCGAGCCCGGGUAAGUGUCAAUAGUCUGCAUGCCGCCGGGCGCCAUGCCUGCAGGUCGACUCUAGAAAACAUG”, the binding signal with PUM1 PUF domain R5-RSR was 4.48 log2 enrichment (interaction score).

For the sequence “GGCUAGAACUAGUGGAUCCCCCGGCGCCCGGCGGCUCGAGCCCGGGUAAGUGUGAAUAGUCUGCAUGCCGCCGGGCGCCAUGCCUGCAGGUCGACUCUAGAAAACAUG”, the binding signal with PUM1 PUF domain R5-SQS is 3.19 log2 enrichment (interaction score).

For the sequence “GGCUAGAACUAGUGGAUCCCCCGGCGCCCGGCGGCUCGAGCCCGGGUAAGCGUAAAUAGUCUGCAUGCCGCCGGGCGCCAUGCCUGCAGGUCGACUCUAGAAAACAUG”, the binding signal with PUM1 PUF domain R8-PYH was 3.67 log2 enrichment (interaction score).

Turning to “GGCUAGAACUAGUGGAUCCCCCGGCGCCCGGCGGCUCGAGCCCGGGUAAGUGUAAAUUGUCUGCAUGCCGCCGGGCGCCAUGCCUGCAGGUCGACUCUAGAAAACAUG”, the binding signal with PUM1 PUF domain R1-KAS is 3.9 log2 enrichment (interaction score); with PUM1 PUF domain R1-RVQ, 4.43 log2 enrichment (interaction score).

Consider “GGCUAGAACUAGUGGAUCCCCCGGCGCCCGGCGGCUCGAGCCCGGGUAAGUCUAAAUAGUCUGCAUGCCGCCGGGCGCCAUGCCUGCAGGUCGACUCUAGAAAACAUG”, for which the binding signal with PUM1 PUF domain R7-RFP was 5.14 log2 enrichment (interaction score).

As to “GGCUAGAACUAGUGGAUCCCCCGGCGCCCGGCGGCUCGAGCCCGGGUAAGUGUAUAUAGUCUGCAUGCCGCCGGGCGCCAUGCCUGCAGGUCGACUCUAGAAAACAUG”, in the assay with PUM1 PUF domain R4-EHR, the binding signal is 3.83 log2 enrichment (interaction score).

Consider “GGCUAGAACUAGUGGAUCCCCCGGCGCCCGGCGGCUCGAGCCCGGGUAAGUGUAAAUCGUCUGCAUGCCGCCGGGCGCCAUGCCUGCAGGUCGACUCUAGAAAACAUG”, for which the binding signal in the assay with PUM1 PUF domain R1-RVQ was 4.56 log2 enrichment (interaction score).
